Source: PubChem BioAssay
DT40 TDP1 no CPT – qHTS for Inhibitors of human tyrosyl-DNA phosphodiesterase 1 (TDP1): qHTS in cells in absence of CPT; DT40 Tdp1-/- hTDP1 cells, no CPT, ATP luminescence, 48 h; Potency, µM (top dose mostly 46.2 µM), hits mostly inhibitors; actives 15% (n = 420,000); note: nearly all actives have a fitted effect of over 55% in size
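Chicken DT40 Tdp1-/- cells complemented with human TDP1, screened without camptothecin (DMSO vehicle only), 400 cells/well. Compounds pin-transferred, cells incubated at 37 °C for at least 48 hr. Growth read as ATP-dependent luminescence (CellTiter-Glo, 30 min at RT).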
TDP1 cell CPT – growth inhibition of DT40 Tdp1-/-;hTDP1 cells with camptothecin (screen for TDP1 inhibitors); actives 12% (n = 420,000); chicken DT40 Tdp1-/-;hTDP1 cells + 20 nM CPT, ATP luminescence, 48 h; Potency, µM (top dose mostly 46.2 µM), hits mostly inhibitors; note: nearly all actives have a fitted effect of over 55% in size
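Chicken DT40 Tdp1-/- cells complemented with human TDP1, 400 cells/well, exposed to compounds plus 20 nM camptothecin for at least 48 h at 37 C; viability read as ATP content by CellTiter-Glo luminescence.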
HepG2 tox – kills HepG2 cells in TGF-b inhibitor counter-screen; HepG2 CAGA-GFP viability, ATP luminescence, 18 h; AID 588856; Potency, µM (series often up to 46.1 µM), most hits filed as cytotoxic; actives 0.76% (n = 410,000)
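HepG2 CAGA-GFP cells (1000/well, DMEM with 1% FBS) received compound, then TGF-beta at 500 pg/mL final, and were incubated 18 hours at 37 degrees C. Viability was read by CellTiter-Glo luminescence. Media-only wells were set as complete cell-killing and DMSO as no toxicity.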
TGFb SMAD3 inh – inhibitors of TGF-b signaling | HepG2 CAGA-GFP TGF-b/SMAD3 reporter, GFP fluorescence, 18 h; TGF-beta stimulated, 500 pg/mL final | Potency, µM (titrated, usually from 46.1 µM), usual class: inhibitors | actives 1.2% (n = 410,000); note: nearly all actives have a fitted effect of over 65% in size
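Smad-responsive CAGA-GFP expression was quantified in HEPG2 cells exposed to compounds and 500 pg/mL final TGF-beta for 18 h at 37 degrees C; unstimulated wells defined full inhibition.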
IL1B secr inh – inhibitors of inflammasome signaling (IL-1 beta secretion); actives 4.7% (n = 360,000); AID 743279; activity change, % at 57.5 µM; THP-1 LPS/ATP IL-1B secretion, AlphaLISA, 16 h; active compounds read low; in the data active = activity change below about -50%; inconclusive = mostly about -30% to -49%
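Secreted IL-1B measured by AlphaLISA bead assay after 16 h compound exposure of THP-1 cells; compounds (final up to 57.5 uM) added 1 h before LPS (250 ng/mL) and ATP (1.25 mM) stimulation; lower signal means less secretion.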
TDP1 inh – blocks human tyrosyl-DNA phosphodiesterase 1 | Q9NUW8 | recombinant TDP1, AlphaScreen DNA substrate cleavage | Potency, µM (highest dose often 130 µM), actives largely listed as inhibitors | actives 0.28% (n = 350,000) | AID 485290; note: nearly all actives have a fitted effect of over 40% in size
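Compounds were preincubated with Tdp1 (1 nM final) for 15 min at room temperature before substrate (15 nM final) started a 5 min reaction; beads (10 ug/ml final) were then added for 10 min before AlphaScreen detection.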
Numbers stand for hits; i = inactive; ? = inconclusive; nt = no result given. Sampled rows, rich in hits. Any-hit rate of the full collection: about 19%. Unless noted, calls come from the whole dose curve; as a rule, active = well fitted curve in the direction sought with a large enough effect; inconclusive = small, poorly fitted or top-dose-only effect, or another doubt; inactive = no such curve, though single readings can be large; an effect the other way counts as inactive or inconclusive.

SMILES | DT40 TDP1 no CPT | TDP1 cell CPT | HepG2 tox | TGFb SMAD3 inh | IL1B secr inh | TDP1 inh
CC(C)(C)OC(=O)C[C@@H]1C/C=C\C[C@H](CC(=O)N(CCO)Cc2ccccc2)C(=O)NC[C@@H](c2ccccc2)OC1=O | 23.1µM | ? | i | i | i | i
CC(C)(C)[C@@H]1CCC(=O)N(CC[C@H](Sc2ccc(Br)cc2)c2ccccc2)CC1 | 11.2µM | 18.4µM | i | ? | i | i
c1csc(C(c2nnnn2C2CCCC2)N2CCOCC2)c1 (configuration not stated) | i | i | i | i | i | i
O=C(NCCNC1CCC(c2ccccc2)CC1)c1cccs1 (configuration not stated) | ? | ? | i | i | -72 | i
Clc1ccc(SCNc2ccccc2Cl)cc1 | ? | 9.2µM | i | i | ? | nt
O=C(COc1ccccc1-c1nc(-c2ccccc2)no1)Nc1ccccc1[N+](=O)[O-] | i | i | i | i | nt | i
COc1cc(/C=N/NC(=O)c2cccnc2)ccc1OS(=O)(=O)c1ccc(F)cc1 | 21µM | ? | i | i | i | i
COc1ccc(CNC(=O)C(C#N)c2nc3ccccc3nc2N2CCCC2)cc1 (configuration not stated) | ? | ? | i | i | i | i
O=C(NC(NC(=S)Nc1ccccc1O)C(Cl)(Cl)Cl)c1ccco1 (configuration not stated) | 18µM | ? | i | i | i | i
CN1CCN(S(=O)(=O)c2cccc(C(=O)Nc3cc(C(F)(F)F)ccc3N3CCCCC3)c2)CC1 | 18µM | ? | i | i | -52 | i
O=C(NCc1ccc(C(F)(F)F)cc1)c1cccc2c(-c3ccc(F)c(F)c3)coc12 | ? | ? | i | ? | i | nt
O=C(c1ccoc1)N1CCC2(CC1)Oc1ccc(Cl)cc1C(=O)C21CC(c2ccc(Cl)cc2)=NO1 (configuration not stated) | ? | 21µM | i | i | ? | i
Oc1ccc(Cl)cc1C1C=C(c2ccc3c(c2)OCO3)NC(c2ccc(Cl)cc2)N1 (configuration not stated) | 6.31µM | 3.98µM | i | ? | nt | i
COc1ccc(N(CC(=O)NC(C)c2ccccc2)S(=O)(=O)c2c(C)nn(C)c2C)cc1 (configuration not stated) | ? | i | i | ? | nt | i
COCC(=O)Nc1cc(C(=O)N2CCCOc3c(cccc3OC)C2)c2c(c1)nc(C1CCC1)n2C | i | i | nt | nt | nt | nt
CCCCc1cc(=O)oc2c(CN3CCCC3)c(O)ccc12 | i | i | i | i | i | i
COc1cc(OC)c(NC(=O)CC(c2cccs2)N2Cc3ccccc3C2=O)cc1Cl (configuration not stated) | 18.4µM | 23.1µM | i | i | nt | i
COc1ccc(-c2nnc3n2N=C(c2c(OC)cccc2OC)CS3)cc1OC | nt | nt | nt | nt | nt | i
CCCN1CCC(NC(=O)Cc2ccc(C)cc2)CC1 | i | i | i | i | i | i
Cc1ccccc1NS(=O)(=O)c1cc2c(cc1C)N(C)CCO2 | ? | i | i | i | i | nt
COc1ccc(C2(c3ccc(OC)cc3)NC(=O)N(CC(=O)NC3(C#N)CCCCC3)C2=O)cc1 | i | i | i | i | i | i
COc1ccc2nc3sc(C(=O)N4CCN(C)CC4)cc3cc2c1 | i | i | 8.91µM | i | i | i
COc1ccc(OC)c(N(CC(=O)NC2CCCCCC2)S(=O)(=O)c2ccc(C)cc2)c1 | 23µM | 23µM | i | ? | i | i
COc1cc(NC(=O)C2CCN(S(=O)(=O)c3ccc4c(c3)CCCC(=O)N4)CC2)cc(OC)c1 | nt | nt | i | i | nt | i
COc1ccc(C(=O)N(Cc2ccco2)Cc2ccco2)cc1 | ? | ? | i | i | nt | i
CN1CCN(c2ccc(-c3cc(NC=O)c4ncc(-c5ccc(F)cc5)n4c3)cc2)CC1 | ? | 15µM | i | ? | i | nt
N#CC1=C(N)c2ccccc2CC12CCCCC2 | ? | ? | i | ? | -52.4 | i
